Measured potencies and affinities stand elsewhere. Activity calls are given as the source filed them. No rule for the calls is given here.
Molecular target: CAAX prenyl protease 2 (Homo sapiens) (UniProt Q9Y256)
Assay: human Rce1 protease inhibitors, dose response, biochemical, yeast membranes, quenched-peptide fluorescence, cherry-pick (AID 588849)
Conditions: yeast membrane fractions expressing human Rce1, quenched-peptide fluorescence, 4 h; series mostly up to 10 µM

Sequence of CAAX prenyl protease 2 (Homo sapiens) (Q9Y256 whole entry, looked up): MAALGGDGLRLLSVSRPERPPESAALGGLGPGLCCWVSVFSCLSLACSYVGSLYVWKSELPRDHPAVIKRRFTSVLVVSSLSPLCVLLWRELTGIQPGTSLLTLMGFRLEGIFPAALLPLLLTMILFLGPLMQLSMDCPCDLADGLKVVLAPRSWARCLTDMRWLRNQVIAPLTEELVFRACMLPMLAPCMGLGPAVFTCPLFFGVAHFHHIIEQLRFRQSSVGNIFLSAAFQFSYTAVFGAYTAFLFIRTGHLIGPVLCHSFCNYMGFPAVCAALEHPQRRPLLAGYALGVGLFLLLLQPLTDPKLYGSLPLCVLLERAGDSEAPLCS

outcome, inactive:
CCOC(=O)c1c(C2COc3ccccc3O2)csc1NC(=O)c1ccccc1 (stereo not given)
CC1=CC2=NC(=O)CC(C)(C(=O)N(CC(=O)NC3CCCC3)Cc3ccccc3)N2C=C1 (stereo not given)
NS(=O)(=O)c1ccc(NC(=O)/C=C/c2cn(-c3ccccc3)nc2-c2cccc(Cl)c2)cc1
O=C(C[n+]1cc2ccccc2c2ccccc21)c1ccccc1
CCN(Cc1ccccc1)c1ccc(/C=N/N=C(N)N)cc1
COc1cccc(/C=N/NC(=O)c2nnn(-c3nonc3N)c2C(C)C)c1OCc1ccc(F)cc1
Cn1c(CN2CCOCC2)c(C#N)c2ccccc21
COc1cccc(NC(=O)Nc2cccn(Cc3ccc(C)cc3)c2=O)c1
Cc1ccc(S(=O)(=O)CC(=O)N2CCN(c3ccccc3F)CC2)cc1
O=C(CCNC(=O)N1CC(=O)Nc2ccccc21)NCCc1cccc(F)c1
COc1c2ccoc2nc2c(OC)cccc12
CCC1CCCCN1C(=O)NC(=O)c1ccccc1 (stereo not given)
Cc1nc(SC(C(=O)c2ccccc2)c2ccccc2)nc2ccccc12 (stereo not given)
Nc1nnc(-c2ccncc2)s1
CC(C)C[C@H](NC(=O)c1nc[nH]c1C(=O)N1CCNCC1)C(=O)OCc1ccccc1
O=C(NCCc1cccnc1)c1cc(COc2ccc(F)cc2Cl)on1
CCC(COC)NC(=O)CCc1nnc(Cc2cccc(C(F)(F)F)c2)o1 (stereo not given)
CCN1CCN(CC(O)COc2ccc3c(C)cc(=O)oc3c2)CC1 (stereo not given)
COc1ccccc1NC(=O)/C(=C\c1cccnc1)NC(=O)c1ccc(C)cc1
Cc1ccc(C(=O)c2c3ccccc3[n+]([O-])n2CCO)cc1
